Measurements published in ChEMBL document CHEMBL1857833, “Screening and optimization of specific chemical series against human African Trypanosomiasis (HAT)”.
The campaign covered roughly 4,400 compounds. About 390 (8.9%) showed an effect of 50% or more. The full list was thinned out, with strong results kept by preference.

test system: Trypanosoma brucei; assay: DNDI: Inhibition of Human African Trypanosomiasis, SBRI 427, in vitro at 2 ug.mL-1; type: functional

| SMILES | % inhibition [%] |
| --- | --- |
| O/N=C(/c1cccnc1Oc1ccccc1F)N1CCCCC1 | 23 |
| Cc1cc(N2CCN(Cc3coc(-c4ccccc4Cl)n3)CC2)c2ccccc2n1 | 7 |
| COc1ccc(-c2nc(CNCC3CCCO3)co2)cc1 (configuration not stated) | -10 |
| C=CCc1ccc(Oc2ncccc2/C(N)=N/O)c(OC)c1 | 18 |
| CC(C)c1ccc(N/C(=N\O)c2cccnc2OCC(F)(F)F)cc1 | 1 |
| CCCN(Cc1coc(-c2ccccc2Cl)n1)C(C)CC (configuration not stated) | -11 |
| O/N=C(\NC1CCC1)c1ccc(Oc2ccc3ccccc3c2)nc1 | 96 |
| CCOc1ccc(Oc2cc(/C(=N/O)NCc3ccc(OC)cc3)ccn2)cc1 | -4 |
| COc1cc(C)ccc1Oc1nc(C)ccc1/C(=N/O)NCc1cc(C)cc(C)c1 | 98 |
| CC(C)c1cccc(Oc2ccc(/C(=N/O)N(C)Cc3cccnc3)cn2)c1 | 99 |
| COc1cc(-c2nc(CNCc3cccc4ccccc34)co2)cc(OC)c1OC | 0 |
| CC1CCN(/C(=N\O)c2ccc(Oc3ccc(Cl)cc3)nc2)CC1 | 26 |
| CCN(Cc1ccccc1)Cc1coc(-c2ccc(OC)cc2)n1 | -11 |
| Cc1cc(N)nn1Cc1coc(-c2cccc3ccccc23)n1 | 25 |
| CCN(CCNCc1coc(-c2ccccc2Br)n1)c1cccc(C)c1 | -30 |
| Cc1cccc(N2CCN(Cc3coc(-c4ccccc4Cl)n3)CC2C)c1 (configuration not stated) | -10 |
| Cc1ccc(/C(=N/O)NCc2ccco2)c(Oc2ccc(Cl)cc2-c2ccno2)n1 | 13 |
| Cc1ccc(/C(=N/O)NCCN2CCOCC2)c(Oc2ccc3ccccc3c2)n1 | 15 |
| Cc1ccc(-c2nc(CNC3CCCCCCC3)co2)cc1 | 71 |
| CCN(Cc1coc(-c2cccc(OC)c2)n1)c1cccc(C)c1 | -18 |
| CC(C)c1cccc(Oc2cc(/C(=N/O)N3Cc4ccccc4C3)ccn2)c1 | 67 |
| CC1CC(C)CN(/C(=N\O)c2ccc(Oc3cc(Cl)ccc3Cl)nc2)C1 (configuration not stated) | 10 |
| CC1CC(C)CN(/C(=N\O)c2ccnc(Oc3cccc(F)c3)c2)C1 (configuration not stated) | -1 |
| Cc1cccc(Oc2nc(C)ccc2/C(=N/O)N2Cc3ccccc3C2)c1 | 3 |

| SMILES | % inhibition [%] |
| --- | --- |
| COCCN(/C(=N\O)c1cccnc1Oc1ccccc1F)C(C)C | 5 |
| COc1cccc(-c2nc(Cn3ccnc3C=O)co2)c1 | 84 |
| Cc1cc(C)cc(Oc2ccc(/C(=N/O)NCc3ccccc3)cn2)c1 | -3 |
| Fc1cccc(-c2nc(CNC3C[C@H]4CC[C@@H]3C4)co2)c1 (some centres not stated) | -5 |
| O/N=C(\NC1CCc2ccccc21)c1cccnc1Oc1ccc(F)cc1Cl (configuration not stated) | 9 |
| Cc1cccc(Oc2ncccc2/C(=N/O)NCc2ccncc2)c1C | 5 |
| CC1CCC(N/C(=N\O)c2ccc(Oc3ccc4ccccc4c3)nc2)CC1 (configuration not stated) | -9 |
| COc1ccc(Oc2nc(C)ccc2/C(=N/O)NC2CCC2)cc1 | -19 |
| O/N=C(\NCc1ccccc1)c1cccnc1Oc1ccc(F)cc1Cl | 94 |
| COCC(C)N/C(=N\O)c1ccnc(Oc2ccc(F)c(Cl)c2)c1 (configuration not stated) | 99 |
| COc1cc(-c2nc(CN3CCN(c4cc(C)nc5ccccc45)CC3)co2)cc(OC)c1OC | 10 |
| O/N=C(/c1ccc(Oc2cc(Cl)ccc2Cl)nc1)N1CCC2CCCCC2C1 (configuration not stated) | -2 |
| CCN(CC)c1cccc(Oc2ncccc2/C(=N/O)NCC2CC2)c1 | 6 |
| CN(Cc1coc(-c2ccc(O)cc2)n1)C(c1ccccc1)c1ccccc1 | -30 |
| CC1CN(Cc2coc(-c3ccc(Cl)cc3Cl)n2)CC(C)O1 (configuration not stated) | 14 |
| COc1ccc(Oc2ncccc2/C(=N/O)NCC2CC2)cc1 | 99 |
| CC(C)CN/C(=N\O)c1ccc(Oc2ccc3ccccc3c2)nc1 | 2 |
| FC(F)(F)c1ccc(-c2nc(CN3CCC4(CC3)OCCO4)co2)cc1 | -8 |
| COc1ccc(-c2nc(CN3CCN(C)CC3)co2)cc1 | 4 |
| O/N=C(\NCC1CCCO1)c1cccnc1OCC1CCCCC1 (configuration not stated) | 5 |
| CN(/C(=N\O)c1ccnc(Oc2cc(Cl)ccc2Cl)c1)C1CCCCC1 | 16 |
| CC1CCCCN1CCCNCc1coc(-c2ccc(Cl)cc2Cl)n1 (configuration not stated) | 99 |
| C=CCN1CCN(/C(=N\O)c2ccc(C)nc2OCc2cccc(F)c2)CC1 | 3 |
| COc1ccc(Oc2nc(C)ccc2/C(=N/O)N2CCCC2C)cc1 (configuration not stated) | -10 |

| SMILES | % inhibition [%] |
| --- | --- |
| CCOc1ccc(-c2nc(CN(CC)C(C)(C)C)co2)cc1 | 6 |
| COc1cccc(-c2nc(CN3CCOCC3)co2)c1 | 35 |
| Cc1ccc(/C(N)=N/O)c(Oc2cccc(C(C)C)c2)n1 | 57 |
| CC(C)c1cccc(Oc2cc(/C(=N/O)N3CCN(c4ccccc4)CC3)ccn2)c1 | 86 |
| CCOc1ccccc1Oc1ncccc1/C(=N\O)NCc1ccncc1 | 0 |
| O/N=C(/c1ccnc(Oc2cc(Cl)ccc2Cl)c1)N1CCC=N1 | 32 |
| CCC(CC)N/C(=N\O)c1cccnc1Oc1ccc(OC)cc1 | 100 |
| COc1ccc(CN/C(=N\O)c2ccnc(Oc3cccc(C(C)C)c3)c2)cc1 | -1 |
| O/N=C(\NCc1c(F)cccc1F)c1cccnc1Oc1c(F)c(F)cc(F)c1F | 2 |
| Cc1ccc(/C(=N/O)NCc2ccccn2)c(OCc2ccccn2)n1 | -11 |
| Cc1ccc(-c2nc(CNCc3ccccc3)co2)cc1 | -10 |
| COCC(C)N/C(=N\O)c1ccc(Oc2ccc(Cl)cc2)nc1 (configuration not stated) | 31 |
| CC1CCCN1/C(=N\O)c1cccnc1Oc1ccc(Cl)cc1 (configuration not stated) | -13 |
| CCOc1ccc(Oc2nc(C)ccc2/C(=N/O)NCc2ccco2)cc1 | 6 |
| CN(Cc1coc(-c2ccc(Cl)cc2Cl)n1)Cc1ccco1 | 11 |
| CC(C)(C)COc1ncccc1/C(=N/O)NCc1ccccn1 | 12 |
| CSc1ccc(Oc2nc(C)ccc2/C(=N/O)N(C)c2ccccc2)cc1C | 5 |
| C#CCNCc1coc(-c2cccc(C)c2)n1 | 24 |
| CCCCCCC(C)NCc1coc(-c2ccccc2OCC)n1 (configuration not stated) | 41 |
| Cc1ccc(Oc2ncccc2/C(=N/O)NCc2cccnc2)c2c1CCC2 | 6 |
| CC1(C)[C@H]2CC[C@@H](CNCc3coc(-c4cccc(F)c4)n3)[C@@H]1C2 | 42 |
| CCCCN(CCCC)CCCNCc1coc(-c2ccc(C)cc2)n1 | 53 |
| COc1ccc(-c2nc(CN3CCN(c4ccc(C(C)=O)cc4)CC3)co2)cc1 | 4 |
| C=CCc1ccc(Oc2cc(/C(=N/O)NCc3cccc(OC)c3)ccn2)c(OC)c1 | 35 |
